The entries come from a sample that favours hits as a whole.
Dicer processing = blocks human Dicer maturation of pre-miR-21; cat-ELCCA pre-miR-21 Dicer processing, chemiluminescence; stronger effect = higher value; Q9UPY3; z-score at 25 µM; 47,000 compounds, 6% hits; in the data active = z-score above about 3, passing the limit was not always enough;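 note: higher signal means more uncleaved substrate so more Dicer inhibition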
Target sequence (Q9UPY3 whole entry, looked up): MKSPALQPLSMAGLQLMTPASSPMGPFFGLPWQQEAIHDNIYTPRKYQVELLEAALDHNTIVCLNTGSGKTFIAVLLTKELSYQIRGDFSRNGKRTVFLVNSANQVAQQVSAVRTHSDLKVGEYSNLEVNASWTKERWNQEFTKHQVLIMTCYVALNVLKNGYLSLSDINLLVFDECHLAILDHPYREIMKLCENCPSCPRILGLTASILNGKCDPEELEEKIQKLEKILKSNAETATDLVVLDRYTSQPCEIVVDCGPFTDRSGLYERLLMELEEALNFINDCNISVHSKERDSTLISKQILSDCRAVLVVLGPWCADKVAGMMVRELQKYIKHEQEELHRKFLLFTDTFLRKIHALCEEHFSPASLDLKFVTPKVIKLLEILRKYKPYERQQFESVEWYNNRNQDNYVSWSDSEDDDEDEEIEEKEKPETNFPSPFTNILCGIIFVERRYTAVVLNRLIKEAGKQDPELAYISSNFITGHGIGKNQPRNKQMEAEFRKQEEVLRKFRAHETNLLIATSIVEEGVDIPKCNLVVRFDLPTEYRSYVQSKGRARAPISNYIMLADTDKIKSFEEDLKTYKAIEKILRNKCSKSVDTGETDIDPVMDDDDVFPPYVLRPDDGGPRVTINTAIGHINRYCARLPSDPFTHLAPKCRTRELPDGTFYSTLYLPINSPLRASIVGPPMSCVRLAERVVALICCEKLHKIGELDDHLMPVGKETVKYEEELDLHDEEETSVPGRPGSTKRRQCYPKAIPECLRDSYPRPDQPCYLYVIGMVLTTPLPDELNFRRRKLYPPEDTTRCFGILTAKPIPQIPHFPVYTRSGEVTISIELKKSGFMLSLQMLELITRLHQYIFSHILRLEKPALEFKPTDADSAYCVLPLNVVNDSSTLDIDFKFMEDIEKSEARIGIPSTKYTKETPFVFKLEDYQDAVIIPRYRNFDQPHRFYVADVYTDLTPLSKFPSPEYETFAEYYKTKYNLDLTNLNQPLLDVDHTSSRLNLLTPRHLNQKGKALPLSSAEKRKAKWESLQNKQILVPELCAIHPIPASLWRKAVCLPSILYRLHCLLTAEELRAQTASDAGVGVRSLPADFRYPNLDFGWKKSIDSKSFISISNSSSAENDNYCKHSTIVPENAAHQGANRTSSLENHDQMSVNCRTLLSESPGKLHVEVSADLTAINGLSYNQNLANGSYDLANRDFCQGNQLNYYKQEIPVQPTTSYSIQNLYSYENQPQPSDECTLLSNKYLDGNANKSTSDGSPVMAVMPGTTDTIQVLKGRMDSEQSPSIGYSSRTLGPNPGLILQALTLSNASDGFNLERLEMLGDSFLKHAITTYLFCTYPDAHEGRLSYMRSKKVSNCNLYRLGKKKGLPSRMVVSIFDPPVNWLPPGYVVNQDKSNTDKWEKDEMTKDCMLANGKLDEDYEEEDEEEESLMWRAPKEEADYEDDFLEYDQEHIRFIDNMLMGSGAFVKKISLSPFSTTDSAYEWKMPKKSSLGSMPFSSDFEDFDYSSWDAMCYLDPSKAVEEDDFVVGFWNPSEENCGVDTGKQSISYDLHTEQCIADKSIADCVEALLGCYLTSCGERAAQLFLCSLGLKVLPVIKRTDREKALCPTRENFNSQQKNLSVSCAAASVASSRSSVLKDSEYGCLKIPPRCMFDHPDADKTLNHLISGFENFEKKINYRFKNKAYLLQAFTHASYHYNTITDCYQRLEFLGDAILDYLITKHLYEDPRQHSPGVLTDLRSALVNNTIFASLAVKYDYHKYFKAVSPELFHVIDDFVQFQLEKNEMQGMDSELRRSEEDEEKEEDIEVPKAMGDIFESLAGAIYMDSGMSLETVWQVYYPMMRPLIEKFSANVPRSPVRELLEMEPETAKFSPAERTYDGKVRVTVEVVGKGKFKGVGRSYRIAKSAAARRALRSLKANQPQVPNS
A number is an active result; i = inactive.

SMILES	Dicer processing
CCOc1cccc(=O)c2c(C)n(-c3ccc(OC)cc3)c(C)c12	i
FC(F)(F)c1c2c(nc3cc(-c4cccs4)nn13)-c1ccccc1C2	i
CCOC(=O)CSc1nnnn1-c1ccccc1	3.7
CCOc1ccc(C2Nc3ccccc3NC3=C2C(=O)CC(c2ccccc2)C3)cc1 (stereo unspecified)	3.6
CCOC(=O)c1c(COc2ccccc2)oc2ccc(O)cc12	i
COc1ccc2c(=O)c(Oc3ccccc3Br)coc2c1	4.66
COc1ccc(/C(O)=C2/C(=O)C(=O)N(CCc3ccccc3)C2c2ccccc2)cc1 (stereo unspecified)	i
Cn1c(=O)c2c(nc(Sc3ccccc3N)n2C)n(C)c1=O	i
Cc1c(Cl)cccc1-n1c(CCc2nc(-c3ccc(Cl)cc3)no2)n[nH]c1=S	i
CC1(C)Cc2c(c(N3CCOCC3)nc3sc(C(=O)c4ccccc4)c(N)c23)CO1	3.2
CC(=O)NOC(=O)c1c(-c2c(Cl)cccc2Cl)noc1C	i
Cc1ccc(C(=O)N2CCN(c3ncnc4cc(-c5ccc(C(C)(C)C)cc5)sc34)CC2)cc1	i
O=C(c1ccc(N2C(=O)C3CC=C(Cl)CC3C2=O)cc1)N1CCOCC1 (stereo unspecified)	4.5
CCOC(=O)c1nnn(Cc2ccccc2)c1N	i
COC(=O)/C(C#N)=C/c1cccc(Br)c1	9.3
CCN(CC)C(=O)Nc1ccc(OC)cc1	i
O=S(=O)(c1ccc(-c2noc(-c3ccccc3)n2)cc1)N1CCOCC1	3.3
S=C(NCCc1ccccc1)Nc1cccc(Cl)c1Cl	i
CCc1nc2ccccc2nc1N1CCN(C(=O)Nc2ccccc2)CC1	i
CCCN1CN=C(NS(=O)(=O)c2ccc(C)cc2)NC1	i
FC(F)(F)c1cccc(NC(=S)Nc2ccccc2)c1	i
CC1CN(C(=S)Nc2ccc(S(=O)(=O)N3CCCCC3)cc2)CC(C)O1 (stereo unspecified)	i
Cc1c(S(=O)(=O)Oc2ccccc2Cl)sc2ccc(Cl)cc12	i
C=C1SC(Nc2cc(Cl)cc(Cl)c2)=NC1(CC)CC	i
O=C1c2ccccc2S(=O)(=O)N1Cc1cccc2ccccc12	i
SMILES	Dicer processing
CCOC(=O)c1cnc(NNC(C)=O)nc1C(F)(F)F	3.07
COc1ccc(/C=C/c2nc3n(n2)C=COc2ccccc2-3)cc1	i
CN(C)S(=O)(=O)c1ccc2c(c1)oc(=O)c1cc(S(=O)(=O)N(C)C)ccc12	i
CCOC(=O)c1c(SC)nc2ccc(Cl)cc2c1N1CCN(C)CC1	i
Cc1ccc(Cc2nc3ccccc3[nH]2)cc1	i
C/C(=N\C(=O)NN)c1cnn(-c2ccccc2)c1C	i
Cc1ccc(-c2nnc(Nc3cccc(O)c3)c3ccccc23)cc1S(=O)(=O)N(C)C	i
O=C(c1cccs1)c1cn(CC(=O)N2CCOCC2)c2ccccc12	i
CN(C)c1ccc(C2N(C)c3ccccc3N2C)cc1	i
Cc1ccc2ncnc(NC3CCCCC3)c2c1	4.71
O=C1CC2(CCCC2)C(=O)N1c1ccc(S(=O)(=O)N2CCN(c3nccc(C(F)(F)F)n3)CC2)cc1Cl	i
COc1cc(C(SCC(=O)O)SCC(=O)O)cc(OC)c1OC	i
c1ccc(C2=Nc3ccccc3SC(c3ccc4c(c3)OCO4)C2)cc1 (stereo unspecified)	i
O=C(Nc1ccc(Cl)cc1)Nc1ccc(Br)c2cccnc12	i
CCOc1cc(C2C3=C(CCCC3=O)NC3=C2C(=O)CCC3)ccc1O	i
C=CCSc1nc(C)c2cc(C)ccc2n1	i
S=C(NCCc1ccccc1)Nc1cc(Cl)c(Cl)cc1Cl	4.7
Cc1csc2sc(/C=C(\C#N)S(C)(=O)=O)c(C)c12	i
Cc1ccc(-c2nnc3c4ccccc4c(C)nn23)cc1S(=O)(=O)NC(C)(C)CO	i
CC1CCc2c(sc3nnn(CC(N)=O)c(=O)c23)C1 (stereo unspecified)	6.4
c1ccc2c(c1)nc1n2CN(Cc2ccc3c(c2)OCO3)CN1	3.5
COc1cccc(C2C(C(=O)OCC3CCCO3)=C(C)NC3=C2C(=O)CCC3)c1OC (stereo unspecified)	i
Cc1ccc(C(=O)C/C(=C\C(=C2\SC(=S)NC2=O)c2ccc(C)cc2)c2ccccc2)cc1	i
c1ccc2oc(NC3=NCN(Cc4ccc5c(c4)OCO5)CN3)nc2c1	i
Cc1ccccc1C(=O)N(Cc1ccc(Br)cc1)c1ccc(F)cc1	i
SMILES	Dicer processing
O=C(NNC(=O)C(F)(F)F)c1cc2sccc2s1	i
CC(C)(C)NC(=O)c1cc2ccccc2o1	4.2
CCOc1ccccc1C1C(C(=O)OC2CCCC2)=C(C)NC2=C1C(=O)CCC2 (stereo unspecified)	i
CCSc1nnc2nc3c4ccccc4c4ccccc4c3nn12	i
CC(=O)NNC(=O)C(C)n1nnc(-c2cc(C(F)(F)F)cc(C(F)(F)F)c2)n1 (stereo unspecified)	i
CCCCNS(=O)(=O)c1cc(-c2nnc3c4ccccc4c(C)nn23)ccc1OC	i
CCC12CN3CC(CC)(CN(C1)C3c1ccc(O)cc1O)C2=O (stereo unspecified)	i
C/C(=N\O)c1sc2ccc(Cl)cc2c1C	i
O=C1C2C3C=CC(CC3)C2C(=O)N1Cc1ccccc1 (stereo unspecified)	i
O=C(NNC(=S)NCc1ccco1)c1cc(OCC(F)(F)F)nc(OCC(F)(F)F)c1	i
CCCCOC(=O)C1=C(C)NC2=C(C(=O)CCC2)C1c1ccncc1 (stereo unspecified)	i
COCCOC(=O)C1=C(C)NC2=C(C(=O)CC(C)(C)C2)C1c1ccccc1OCc1ccccc1 (stereo unspecified)	i
Cc1cnc(NS(=O)(=O)c2ccccc2)c(Br)c1	i
O=c1c2ccccc2cnn1Cc1nc2c3c(ncn2n1)CCC3	i
CC1=C(C(=O)OCC(C)C)C(c2ccc(F)cc2)C2=C(CC(c3ccccc3)CC2=O)N1 (stereo unspecified)	i
Cc1ccc(Oc2c(F)c(F)c(Oc3ccc(C)cc3)c(F)c2F)cc1	i
CN(n1cnc2ccsc2c1=O)S(C)(=O)=O	i
CCOC(=O)/C(C(=S)Nc1ccccc1)=C(\C)NCc1ccco1	i
COc1ccccc1C1Nc2ccccc2NC2=C1C(=O)CC(c1ccc(Cl)cc1)C2 (stereo unspecified)	4.3
O=C(CSc1nnc2scc(-c3ccccc3)n12)Nc1nsc(-c2ccccc2)n1	i
CSC(SC)=C(C#N)S(=O)(=O)c1ccc(Cl)cc1	3.2
CCOC(=O)c1c(C)oc2ccc(NS(=O)(=O)c3cccs3)cc12	i
CCOC(=O)c1nc(-c2ccccc2)sc1-c1ccnn1C(=O)Nc1ccccc1	i
CC(C)(C)c1cc2nc(-c3ccc(Cl)cc3)cc(C(F)(F)F)n2n1	i
Cc1nn(C)c(Oc2ccc(F)cc2)c1[N+](=O)[O-]	i
SMILES	Dicer processing
Cc1ccc(NS(=O)(=O)c2cc(Cl)c(Cl)cc2Cl)c(N)c1	8.3
O=C(Nc1ccc(F)cc1)C12CC3CC(CC(C3)C1)C2	i
CC1CCCN(c2cc(N(C)C)c([N+](=O)[O-])cc2F)C1 (stereo unspecified)	i
CCOC(=O)c1ccc2nc3c(nc2c1)C(O)=C3O	i
O=C1CC(c2ccccc2)CC(=O)N1c1ccccc1	i
Cc1ccc(NC(=O)NN2CC(=O)N(c3ccc(Cl)cc3)CC2=O)cc1	i
COC(=O)C1=C(C)NC2=C(C(=O)CC(c3ccc(OC)c(OC)c3)C2)C1c1ccc(OC)cc1OC (stereo unspecified)	i
CCOc1cccc(C2Nc3c(C)cc(C)cc3-c3cc(C)nn32)c1O (stereo unspecified)	i

Compound activity deposited in PubChem by Center for Chemical Genomics, University of Michigan.
